# PubChem BioAssay AID777 (Sanford-Burnham Center for Chemical Genomics, 2007)
# Among all 96,000 compounds or so, about 19,000 (20%) were called active.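 How the source made its calls: active means blocking of liver enzyme CYP2C9 beyond about 50% at 5 µM (limit read from the data); inactive means the rest.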 These entries were drawn from the full list. Residues, ends and D or L forms follow the SMILES beside them. *: point of attachment. Bz = O=C(c1ccccc1)*
# Target: Cytochrome P450 2C9 (Homo sapiens) (UniProt P11712)
# Assay: blockers of cytochrome P450 2C9 activity – biochemical, luminescence, ADME assay, primary screen (AID 777)
# Conditions: CYP2C9 Supersomes, luciferin-H conversion, at 5 µM, active compounds read high
# Chain of Cytochrome P450 2C9 (Homo sapiens) (P11712 whole entry, looked up): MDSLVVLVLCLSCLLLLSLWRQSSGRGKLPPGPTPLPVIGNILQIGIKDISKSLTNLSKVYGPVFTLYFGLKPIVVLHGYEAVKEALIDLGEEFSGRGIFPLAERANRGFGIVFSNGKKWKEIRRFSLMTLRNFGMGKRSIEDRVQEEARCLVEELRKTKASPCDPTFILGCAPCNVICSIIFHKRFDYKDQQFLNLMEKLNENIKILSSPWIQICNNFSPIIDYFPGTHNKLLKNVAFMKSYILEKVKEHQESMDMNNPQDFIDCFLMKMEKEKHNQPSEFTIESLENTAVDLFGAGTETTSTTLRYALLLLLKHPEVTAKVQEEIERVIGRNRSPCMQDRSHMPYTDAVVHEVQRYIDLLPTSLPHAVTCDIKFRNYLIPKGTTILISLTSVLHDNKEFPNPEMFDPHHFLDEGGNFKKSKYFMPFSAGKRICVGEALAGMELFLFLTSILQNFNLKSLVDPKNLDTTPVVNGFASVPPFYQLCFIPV
row,Structure (SMILES),inhibition
1,COc1ccc(C2C(C#N)=C(N)Oc3n[nH]c(C)c32)cc1CN1CCN(c2ccc(F)cc2)CC1 (stereo unspecified),28% (inactive)
2,COc1ccc(-c2[nH]nc(-c3ccccc3)c2-c2nc3ccccc3[nH]2)cc1,10% (inactive)
3,CC1CN(Cc2nc3c(c(=O)n(C)c(=O)n3C)n2Cc2cccc(Cl)c2)CC(C)O1 (stereo unspecified),28% (inactive)
4,COc1cc2[nH]c(=S)n(Cc3ccc(C)o3)c(=O)c2cc1OC,-0.8% (inactive)
5,Fc1ccc(Br)cc1/C=N/n1cnnc1,6.6% (inactive)
6,CCCCN(CC)C(=O)CN(C)S(=O)(=O)c1cccc2nsnc12,16.6% (inactive)
7,CCCN(CCC)CCNC(=O)c1cc2c(C)nc3ccccc3c2o1,8.6% (inactive)
8,O=c1[nH]c2ccccc2n2c(-c3ccccc3)nnc12,62% (active)
9,CCN(CC)C(=O)CSc1nnc(-c2ccc(S(=O)(=O)NCc3ccccc3Cl)cc2)o1,25.8% (inactive)
10,COc1cc(C2C(C#N)=C(C)NC3=C2C(=O)CC(C)(C)C3)ccc1O (stereo unspecified),58.5% (active)
11,Cn1c(Cc2csc(N)n2)nnc1SC/C=C/c1ccccc1,27.1% (inactive)
12,CCCCOC(=O)Cn1c(=O)n(CC(=O)OCCCC)c2cc(C)ccc21,60.8% (active)
13,CCOc1c2ccc(C(=O)NCc3ccc4c(c3)OCO4)cc2nn1C,41.4% (inactive)
14,Cc1ccc(NC(=O)COc2ccc(-n3ccnc3)cc2)cc1Cl,95% (active)
15,O=C(NCc1ccco1)C1CCCN(S(=O)(=O)c2cccc3nonc23)C1 (stereo unspecified),2.8% (inactive)
16,CCOCCCNC(=O)C(NC(=O)c1ccc(=O)[nH]c1)c1ccc(Cl)cc1 (stereo unspecified),2.5% (inactive)
17,COc1cc(OC)cc(C(=O)Nc2ncc3c(n2)CC(C)(C)CC3=O)c1,-12.1% (inactive)
18,O=C(NCCN1CCOCC1)[C@H](Cc1ccccc1)N1C(=O)c2ccccc2C1=O,-32.6% (inactive)
19,CCC1CCCCN1CCCNC(=O)C1CCC(Cn2c(=O)[nH]c3ccccc3c2=O)CC1 (stereo unspecified),1.7% (inactive)
20,O=C(Nc1cc(-c2nn(CC(=O)N3CCCCC3)c(=O)c3ccccc23)ccc1N1CCOCC1)c1ccc(Cl)cc1,0.2% (inactive)
21,Cc1ccc(C(=O)NCCNS(=O)(=O)c2ccccc2)cc1,60% (active)
22,CCOc1ccc(N(CC(=O)NC2CCCCCC2)S(=O)(=O)c2c(C)[nH]c(=O)[nH]c2=O)cc1,1.3% (inactive)
23,O=C(O)[C@@H]1CCCN1c1ncnc2sc3c(c12)CCC3,4.9% (inactive)
24,Cc1c(CN2CCC(C)CC2)c(=O)n(-c2ccccc2)n1C,-8% (inactive)

row,Structure (SMILES),inhibition
1,COC(=O)c1ccc(C2C3=C(Nc4nnnn42)c2ccccc2OC3)cc1 (stereo unspecified),92.8% (active)
2,C=C(Br)CN1CCN(CC(=C)Br)CC1,-1.7% (inactive)
3,O=C1CCCC2=C1C(c1cccs1)n1nc(SCc3ccccc3)nc1N2 (stereo unspecified),-9.5% (inactive)
4,Cc1ccccc1NC(=S)Nc1cccc([N+](=O)[O-])c1,22.3% (inactive)
5,O=C1c2ccccc2-c2ncnc3c(N4CCOCC4)cc(N4CCOCC4)c1c23,51.5% (active)
6,COc1ccc(CCNC(=O)c2cc(-c3ccc4c(c3)OCO4)on2)cc1OC,6.7% (inactive)
7,CN(C)Cc1c(O)ccc2occ(C(O)c3ccccc3)c12 (stereo unspecified),-6.6% (inactive)
8,CCCCOc1ccc(NC(=O)CSCC(=O)OCC)cc1,0.4% (inactive)
9,COCCN1Cc2cccc(C(=O)Nc3ccccc3OC)c2C1=O,34.5% (inactive)
10,COCCCn1c(SCc2cccc(OC)c2)nc2cc(OC)c(OC)cc2c1=N,71.3% (active)
11,O=C(Nc1ccc(-n2ccnc2P(=O)(O)c2ccccc2)cc1)c1ccccc1Br,95.5% (active)
12,CCN(CC(=O)NC(C)C)C(=O)CCNC(=O)c1ccc(Cl)cc1,6.3% (inactive)
13,COc1ccc(OC)c(S(=O)(=O)Nc2ccccc2F)c1,57.6% (active)
14,CN=C1SC(C(=O)O)CC(=O)N1C (stereo unspecified),-6.4% (inactive)
15,O=C(NCCCCCCNC(=O)NCc1ccco1)NCc1ccco1,-11.1% (inactive)
16,CC(NC(=O)Nc1ccccc1)c1ccccc1 (stereo unspecified),7% (inactive)
17,CC12CCC(C(=O)N(CCC#N)CCC#N)(CC1=O)C2(C)C (stereo unspecified),-10.7% (inactive)
18,Cn1c(SCC(=O)C(C)(C)C)nnc1-c1ccccn1,-0.6% (inactive)
19,Cn1c(=O)cc(SCC(=O)N2CCCC2)c2cc(Cl)ccc21,0.1% (inactive)
20,COc1ccc(C2CC(c3ccc(Cl)cc3Cl)Nc3nc(N)nn32)cc1OC (stereo unspecified),9.8% (inactive)
21,O=P(O)(CN1CCCCC1)CN1CCCCC1,-9.6% (inactive)
22,CC(C)CNC(=O)CC(c1ccccc1)c1c(O)ccc2ccccc12 (stereo unspecified),71.2% (active)
23,CCc1ccc(Nc2ncc3c(n2)CC(c2ccco2)CC3=O)cc1 (stereo unspecified),8.9% (inactive)
24,Cc1ccc(C)c(N2CCN(C(=O)CCCCn3c(=O)[nH]c4ccccc4c3=O)CC2)c1,61.9% (active)

row,Structure (SMILES),inhibition
1,Cc1oc2nc(SCC(=O)Nc3ccc(S(N)(=O)=O)cc3)nc(NC(=O)c3ccccc3)c2c1C,15% (inactive)
2,O=C1CSC(c2ccc(Cl)cc2)N1 (stereo unspecified),-1% (inactive)
3,CS(=O)(=O)c1ccc2nc(NC(=O)C3CCCCC3)sc2c1,7.3% (inactive)
4,COC(=O)c1cc(C(=O)OC)cc(N2C(=O)CC(N3CCN(c4ccccc4)CC3)C2=O)c1 (stereo unspecified),49% (inactive)
5,Cc1cnc(NC(=O)CSc2c(Cl)cccc2Cl)s1,1.4% (inactive)
6,Cc1nnc(NC(=O)CCCOc2ccccc2)s1,-8.5% (inactive)
7,CCOC(=O)C1CCCN(C(=O)CN(c2ccc(OC)cc2)S(=O)(=O)c2c(C)noc2C)C1 (stereo unspecified),11% (inactive)
8,CCn1c(NC(=O)c2ccccc2)c(-c2cccs2)c(=O)c2ccccc21,86.7% (active)
9,COc1ccc(N(CC(=O)N/N=C/c2cccs2)S(=O)(=O)c2ccc(OC)c(OC)c2)cc1,44.2% (inactive)
10,Cc1ccc(C)c2[nH]c(=O)c(CCNC(=O)CC(C)C)cc12,30.9% (inactive)
11,CCOC(=O)CSc1nnc(-c2cccc(Br)c2)o1,-12.3% (inactive)
12,O=C(CCCN1C(=O)c2cccc3cccc(c23)C1=O)N1CCN(Cc2ccc3c(c2)OCO3)CC1,-138% (inactive)
13,OCCNc1nc2ccccc2n1-c1ncnc2sc3c(c12)CCC3,16.9% (inactive)
14,COc1ccc(CN(C(=O)c2cccs2)c2nccs2)cc1OC,99% (active)
15,CCOc1ncccc1C(=O)OCc1cn2cc(Cl)ccc2n1,45% (inactive)
16,CCNCc1cc2cc(C)ccc2[nH]c1=O,9.6% (inactive)
17,COc1ccc([N+](=O)[O-])cc1C1NN=C(c2cccc3ccccc23)S1 (stereo unspecified),-70.8% (inactive)
18,CCCc1nc(N)nc2c1C(=O)CC(C)(C)C2,-35.3% (inactive)
19,CCCCn1c(=S)[nH]c2cc(S(=O)(=O)N3CCCCC3)ccc21,64.3% (active)
20,CC1=C(C)CC2C(=O)N(c3cccc4ccccc34)C(=O)C2C1 (stereo unspecified),72.9% (active)
21,N#C/C(=C/c1ccc(Cl)cc1)NC(=O)c1ccccc1,40.8% (inactive)
22,Cc1cc(C)c(C#N)c(SCc2ccc3c(c2)OCO3)n1,90.5% (active)
23,CC(=O)c1ccc2c(ccc3ccccc32)c1,40.7% (inactive)
24,Cc1sc(NC(=S)NC(=O)c2cccs2)nc1-c1ccc(CC(C)C)cc1,14.4% (inactive)

row,Structure (SMILES),inhibition
1,O=C(Nc1nnc(CCc2ccccc2)s1)C1CCCO1 (stereo unspecified),16.3% (inactive)
2,COc1cc(OC)c(/C=N/NC(=O)c2ccc([N+](=O)[O-])cc2)cc1Br,1.8% (inactive)
3,Cc1ccc(-n2c(SCC(=O)NCc3ccc4c(c3)OCO4)nnc2-c2cccnc2)c(C)c1,62.7% (active)
4,COC(=O)c1[nH]c2ccc(Br)cc2c1NC(=O)Oc1ccccc1,4.5% (inactive)
5,CC1(C)CC(=O)C2=C(C1)NCN(CCCN1CCOCC1)C2,3.8% (inactive)
6,Cc1cc(C)nc(NC(=O)C(C)N2C(=O)c3ccccc3C2=O)n1 (stereo unspecified),-15.6% (inactive)
7,CCN(CC)CCNC(=O)C1c2ccccc2C(=O)N(C)C1c1cn(C)c2ccccc12 (stereo unspecified),1.7% (inactive)
8,COc1ccc(-c2cn(-c3ccc(C)cc3)c(=O)n2CC(=O)Nc2ccc(OC)c(OC)c2)cc1,80.5% (active)
9,Cc1ccc(-n2nc3cc(Cl)c(NC(=O)c4ccco4)cc3n2)cc1,15.7% (inactive)
10,CCOC(=O)N1CCN(C(=O)c2ccc3c(c2)N(Cc2ccc(C)cc2)CCS3)CC1,32.3% (inactive)
11,CC(C)(C)n1nnnc1C(c1ccc(F)cc1)N1CCN(Cc2ccc3c(c2)OCO3)CC1 (stereo unspecified),30.9% (inactive)
12,CCOC(=O)c1cc2c(n(-c3ccc(C)cc3)c1=O)CCCC2=O,12% (inactive)
13,CCCc1ccc(-c2c(C)sc(NC(=O)c3ccnn3C)c2C#N)cc1,43.6% (inactive)
14,O=C(NC(Cc1ccccc1)C(=O)N1CCCC1C(=O)O)c1ccccc1 (stereo not drawn) (Bz-Phe-Pro-OH; configuration not given here),-5.7% (inactive)
15,COc1ccccc1N1CC(C(=O)Nc2ccc(S(=O)(=O)N3CCOCC3)cc2)CC1=O (stereo unspecified),8.1% (inactive)
16,COc1ccc(Br)cc1S(=O)(=O)N1CCN=C1C,-27.3% (inactive)
17,COCCn1c(CN(Cc2ccccc2)Cc2ccccc2)nc2c1c(=O)n(C)c(=O)n2C,96.4% (active)
18,Cc1ccc(SCC(=O)Nc2ncc(C)s2)cc1,35.5% (inactive)
19,COc1ccc(C(=O)NC(=O)CSc2nnc(-c3ccco3)n2-c2ccccc2)cc1,-13.3% (inactive)
20,Cc1c(C(=O)Nc2ccccc2Cl)oc2ccc(S(=O)(=O)N3CCC4(CC3)OCCO4)cc12,31.2% (inactive)
21,Cc1ccc(N2CCN(C3=NC(=O)/C(=C\c4cccs4)S3)CC2)cc1,-127% (inactive)
22,CCCOC(=O)c1[nH]c2c(c1C)C(=O)CC(c1cccs1)C2 (stereo unspecified),72.3% (active)
23,CN(C)S(=O)(=O)c1ccc(Oc2ccc(S(=O)(=O)N(C)C)cc2)cc1,13.3% (inactive)
24,Cc1cc(NC(=O)CN2CCCC(C)C2)n(-c2nc3ccccc3s2)n1 (stereo unspecified),22.2% (inactive)
